Results on 7 compounds are retold here after PubChem BioAssay (EPA / NIEHS).

The source made the active and inactive calls. Rule for the calls: active = hit-call score of the fitted dose curve at least 0.9, where 1 is the maximum; inactive = score below 0.9.

The nature of one test: CCTE_Shafer_MEA_acute_burst_number: CCTE's Neural Acute Assay for Single-Electrode Bursts, Shafer Lab (AID 2284013). The procedure, abridged:
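Rat cortical cultures, DIV 13/15; 40 min baseline, then 40 min with compound 0.03-40 uM, 37 C. Spikes: 300-5000 Hz band-pass, threshold 8x rms noise. Readout = % change in single-electrode bursts vs baseline, loss-of-signal fit.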
On to `COc1cc(C(=O)NC2CCN(C)CC2)ccc1Nc1ncc2c(n1)N(C1CCCC1)CC(F)(F)C(=O)N2C`, for which the compound was classed as inactive.
Usually AC50 stands for the concentration at which the activity in the assay is half-maximal. With `CN(C[C@@H](CC[N+]12CCC(C3CCCCC3)(CC1)CC2)c1ccc(Cl)c(Cl)c1)C(=O)c1cc(C(F)(F)F)cc(C(F)(F)F)c1`, the half-maximal activity concentration (AC50) was 0.249 µM (active).
Turning to `O=C(O)c1ccccc1-n1cc(C(=O)O)c(=O)c2cc(Nc3c(F)cc(F)cc3Cl)c(Cl)cc21`, the compound was classed as inactive.
With `CCCCOC(=O)c1ccc(O)cc1`, the call was inactive.
The same measure, in the same setting: the value for `CC(O)CC(C)(C)O` (configuration not stated) was “inactive”; that for `CC(=O)N1CCN(c2ccc(OC[C@H]3CO[C@](Cn4ccnc4)(c4ccc(Cl)cc4Cl)O3)cc2)CC1` was “inactive”.
`CCN(Cc1cccc(S(=O)(=O)O)c1)c1ccc(C(=C2C=CC(=[N+](CC)Cc3cccc(S(=O)(=O)O)c3)C=C2)c2ccccc2S(=O)(=O)[O-])cc1`: the compound was called inactive.

A further test in a line: CCTE_Shafer_MEA_acute_burst_duration_mean: CCTE's Neural Acute Assay for Mean Burst Duration, Shafer Lab (AID 2284014).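 Note: hits are decreases in mean burst duration relative to DMSO controls.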 The procedure, abridged: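 Primary rat cortical neurons on 16-electrode MEA wells, treated on DIV 13 or 15 with compound (0.03-40 uM; ≥3 wells each). 40-min baseline and 40-min exposure recordings at 37 C; percent change in mean burst duration per well versus DMSO.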
`COc1cc(C(=O)NC2CCN(C)CC2)ccc1Nc1ncc2c(n1)N(C1CCCC1)CC(F)(F)C(=O)N2C`: the AC50 is 1.85 µM (active).
As for `CN(C[C@@H](CC[N+]12CCC(C3CCCCC3)(CC1)CC2)c1ccc(Cl)c(Cl)c1)C(=O)c1cc(C(F)(F)F)cc(C(F)(F)F)c1`, the AC50 was 1.19 µM (active).
For the compound `O=C(O)c1ccccc1-n1cc(C(=O)O)c(=O)c2cc(Nc3c(F)cc(F)cc3Cl)c(Cl)cc21`, the result was inactive.
Same read-out and setting: the value for `CCCCOC(=O)c1ccc(O)cc1` was “inactive”; that for `CC(O)CC(C)(C)O` (configuration not stated) was “inactive”; that for `CC(=O)N1CCN(c2ccc(OC[C@H]3CO[C@](Cn4ccnc4)(c4ccc(Cl)cc4Cl)O3)cc2)CC1` was “inactive”.
On the same count and under the same terms, the value for `CCN(Cc1cccc(S(=O)(=O)O)c1)c1ccc(C(=C2C=CC(=[N+](CC)Cc3cccc(S(=O)(=O)O)c3)C=C2)c2ccccc2S(=O)(=O)[O-])cc1` was “inactive”.

The next test can be described thus: CCTE_Shafer_MEA_acute_per_burst_spike_number_mean: CCTE's Neural Acute Assay for Average Number of Spikes Per Burst, Shafer Lab (AID 2284015).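 Note: hits are decreases in mean spikes per burst versus baseline.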 Summed up:
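Primary rat cortical neurons on 48-well MEA plates, treated on DIV 13 or 15 at 0.03-40 uM. Spontaneous activity recorded 40 min before and 40 min after compound at 37 C; percent change in mean spikes per single-electrode burst per well, fitted in the loss direction versus DMSO.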
With `COc1cc(C(=O)NC2CCN(C)CC2)ccc1Nc1ncc2c(n1)N(C1CCCC1)CC(F)(F)C(=O)N2C`, the AC50 is 29.9 µM (active).
On the same count and under the same terms, the value for `CN(C[C@@H](CC[N+]12CCC(C3CCCCC3)(CC1)CC2)c1ccc(Cl)c(Cl)c1)C(=O)c1cc(C(F)(F)F)cc(C(F)(F)F)c1` was 1.14 µM (active).
Take `O=C(O)c1ccccc1-n1cc(C(=O)O)c(=O)c2cc(Nc3c(F)cc(F)cc3Cl)c(Cl)cc21`: the concentration at half-maximal activity (AC50) is 20 µM (active).
With `CCCCOC(=O)c1ccc(O)cc1`, the outcome was inactive.
The same measure, in the same setting: the value for `CC(O)CC(C)(C)O` (configuration not stated) was “inactive”.
Turning to `CC(=O)N1CCN(c2ccc(OC[C@H]3CO[C@](Cn4ccnc4)(c4ccc(Cl)cc4Cl)O3)cc2)CC1`, the outcome was inactive.
Still for that read-out and setting: the value for `CCN(Cc1cccc(S(=O)(=O)O)c1)c1ccc(C(=C2C=CC(=[N+](CC)Cc3cccc(S(=O)(=O)O)c3)C=C2)c2ccccc2S(=O)(=O)[O-])cc1` was “inactive”.

The nature of the next test: CCTE_Shafer_MEA_acute_interburst_interval_mean: CCTE's Neural Acute Assay for Mean Interburst Interval, Shafer Lab (AID 2284016).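 Note: percent change of mean interburst interval versus each well's own pre-dose baseline; curves fitted for decrease in interburst interval relative to DMSO.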 The procedure, abridged: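 Primary rat cortical neurons on 16-electrode MEA wells were recorded 40 min at baseline on DIV 13 or 15, then 40 min after compound (0.03-40 uM), at 37 C. Value is percent change in mean interburst interval per well, DMSO as negative control.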
In the case of `COc1cc(C(=O)NC2CCN(C)CC2)ccc1Nc1ncc2c(n1)N(C1CCCC1)CC(F)(F)C(=O)N2C`, the half-maximal activity concentration (AC50) is 3.83 µM (active).
Consider `CN(C[C@@H](CC[N+]12CCC(C3CCCCC3)(CC1)CC2)c1ccc(Cl)c(Cl)c1)C(=O)c1cc(C(F)(F)F)cc(C(F)(F)F)c1`, for which the outcome was inactive.
Still for that read-out and setting: the value for `O=C(O)c1ccccc1-n1cc(C(=O)O)c(=O)c2cc(Nc3c(F)cc(F)cc3Cl)c(Cl)cc21` was “inactive”.
On to `CCCCOC(=O)c1ccc(O)cc1`, for which the AC50 was 31 µM (active).
On to `CC(O)CC(C)(C)O` (configuration not stated), for which the result was inactive.
Consider `CC(=O)N1CCN(c2ccc(OC[C@H]3CO[C@](Cn4ccnc4)(c4ccc(Cl)cc4Cl)O3)cc2)CC1`, for which the outcome was inactive.
On the same count and under the same terms, the value for `CCN(Cc1cccc(S(=O)(=O)O)c1)c1ccc(C(=C2C=CC(=[N+](CC)Cc3cccc(S(=O)(=O)O)c3)C=C2)c2ccccc2S(=O)(=O)[O-])cc1` was “inactive”.

The nature of another test: CCTE_Shafer_MEA_acute_burst_percentage_mean: CCTE's Neural Acute Assay for Percentage of Spikes in a Burst, Shafer Lab (AID 2284017).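 For AC50: curve fitted for loss of signal so potency reflects decreased burst percentage.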 Summed up:
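Primary rat cortical neurons on 16-electrode MEA wells; 40 min baseline recorded at DIV 13 or 15, then 40 min after compound (0.03-40 uM) at 37 C. Well-mean fraction of spikes in single-electrode bursts; percent change from baseline, DMSO as negative control.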
As to `COc1cc(C(=O)NC2CCN(C)CC2)ccc1Nc1ncc2c(n1)N(C1CCCC1)CC(F)(F)C(=O)N2C`, the half-maximal activity concentration (AC50) was 15 µM (active).
Still for that read-out and setting: the value for `CN(C[C@@H](CC[N+]12CCC(C3CCCCC3)(CC1)CC2)c1ccc(Cl)c(Cl)c1)C(=O)c1cc(C(F)(F)F)cc(C(F)(F)F)c1` was 8.36 µM (active).
As for `O=C(O)c1ccccc1-n1cc(C(=O)O)c(=O)c2cc(Nc3c(F)cc(F)cc3Cl)c(Cl)cc21`, the result was inactive.
For the compound `CCCCOC(=O)c1ccc(O)cc1`, the AC50 was 31.1 µM (active).
`CC(O)CC(C)(C)O` (configuration not stated): the result was inactive.
For `CC(=O)N1CCN(c2ccc(OC[C@H]3CO[C@](Cn4ccnc4)(c4ccc(Cl)cc4Cl)O3)cc2)CC1`, the AC50 is 33 µM (active).
For `CCN(Cc1cccc(S(=O)(=O)O)c1)c1ccc(C(=C2C=CC(=[N+](CC)Cc3cccc(S(=O)(=O)O)c3)C=C2)c2ccccc2S(=O)(=O)[O-])cc1`, the call was inactive.

A short description of the next test: CCTE_Shafer_MEA_acute_burst_percentage_std: CCTE's Neural Acute Assay for Standard Deviation of Burst Percentage, Shafer Lab (AID 2284018).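 Note: fitted in the negative direction so actives lower burst percentage SD.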 The procedure, abridged:
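Primary rat cortical neurons on 16-electrode MEA wells were recorded 40 min at baseline (DIV 13 or 15), then 40 min after compound (0.03-40 uM), at 37 C. Well value is SD across electrodes of spikes-in-bursts/total spikes; endpoint is percent change, DMSO-referenced.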
`COc1cc(C(=O)NC2CCN(C)CC2)ccc1Nc1ncc2c(n1)N(C1CCCC1)CC(F)(F)C(=O)N2C`: the compound was called inactive.
Take `CN(C[C@@H](CC[N+]12CCC(C3CCCCC3)(CC1)CC2)c1ccc(Cl)c(Cl)c1)C(=O)c1cc(C(F)(F)F)cc(C(F)(F)F)c1`: the concentration at half-maximal activity (AC50) is 2.53 µM (active).
Turning to `O=C(O)c1ccccc1-n1cc(C(=O)O)c(=O)c2cc(Nc3c(F)cc(F)cc3Cl)c(Cl)cc21`, the outcome was inactive.
Still for that read-out and setting: the value for `CCCCOC(=O)c1ccc(O)cc1` was “inactive”; that for `CC(O)CC(C)(C)O` (configuration not stated) was “inactive”.
Turning to `CC(=O)N1CCN(c2ccc(OC[C@H]3CO[C@](Cn4ccnc4)(c4ccc(Cl)cc4Cl)O3)cc2)CC1`, the AC50 was 32.9 µM (active).
Regarding `CCN(Cc1cccc(S(=O)(=O)O)c1)c1ccc(C(=C2C=CC(=[N+](CC)Cc3cccc(S(=O)(=O)O)c3)C=C2)c2ccccc2S(=O)(=O)[O-])cc1`, the outcome was inactive.
